Results published in PubChem BioAssay (Tox21).
Several values for one entry are separate records, joined by “and”; a condition that tells them apart may be missing. Equal entries are not always repeated. Records with an inconclusive call do not appear. A structure can be active in one record and inactive in another. Activity calls are given as the source filed them. Unless noted, calls follow the shape of the full dose curve.

Tests used:
[1] = target: Nuclear receptor subfamily 1 group I member 3 (Homo sapiens) (UniProt Q14994); test: qHTS assay to identify small molecule agonists of the constitutive androstane receptor (CAR) signaling pathway (AID 1224839; active = well fitted curve in the direction sought with a large enough effect in the repeat runs; an effect the other way counts as inactive or inconclusive; also: nearly all actives have a fitted effect of over 15% in size; also: potency is read from the fitted curve at half-maximal effect;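 as to activation: HepG2 cells stably carrying human CAR and a CYP2B6 luciferase reporter; series mostly up to about 92 µM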)
Sequence of Nuclear receptor subfamily 1 group I member 3 (Homo sapiens) (Q14994 whole entry, looked up): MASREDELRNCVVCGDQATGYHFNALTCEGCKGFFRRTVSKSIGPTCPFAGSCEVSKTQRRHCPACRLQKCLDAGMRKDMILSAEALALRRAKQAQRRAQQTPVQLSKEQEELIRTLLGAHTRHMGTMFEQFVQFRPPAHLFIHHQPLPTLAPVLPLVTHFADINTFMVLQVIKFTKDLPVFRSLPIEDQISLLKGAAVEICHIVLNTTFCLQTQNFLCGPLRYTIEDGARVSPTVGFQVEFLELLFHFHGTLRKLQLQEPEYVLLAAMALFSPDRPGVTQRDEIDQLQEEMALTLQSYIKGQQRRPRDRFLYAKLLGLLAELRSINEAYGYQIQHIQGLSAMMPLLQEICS
In short: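 HepG2 cells stably expressing hCAR and a CYP2B6-2.2kb luciferase reporter were treated with compounds at 15 concentrations plus 0.75 uM PK11195 (final) for 24 h at 37 C; luminescence was read after ONE-Glo addition.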

[2] = qHTS assay to identify small molecule antagonists of the estrogen related receptor signaling pathway with the pleiotropic PPARgamma coactivator (PGC) from Tox21 10K library - cell viability counter screen (AID 1224840; active = well fitted cell-killing curve with a large enough effect in the repeat runs, not every such curve was filed as active; also: nearly all actives have a fitted effect of over 40% in size)
In short: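 Seeded PGC/ERR cells (2,000/well, 6 h, 37 C/5% CO2) get compound by pin tool; 17.5 h incubation at 37 C; CellTiter-Fluor added, 30 min, fluorescence measured.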

[3] = qHTS assay to identify small molecule antagonists of the estrogen related receptor signaling pathway with the pleiotropic PPARgamma coactivator (PGC) from Tox21 10K library (AID 1224841; call rule not given here; also: actives are mostly falling curves and most rising ones were filed inactive; nearly all actives have a fitted effect of over 50% in size; also: potency is read from the fitted curve at half-maximal effect)
In short: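 Test chemicals dissolved in DMSO were applied to pre-incubated (6 h) PGC/ERR cells at 2,000 cells/well for an 18 h, 37 C treatment; reporter luminescence was then read using One-Glo.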

[4] = qHTS assay to identify small molecule agonists of the estrogen related receptor signaling pathway with the pleiotropic PPARgamma coactivator (PGC) from Tox21 10K library (AID 1224842; active = well fitted curve in the direction sought with a large enough effect in the repeat runs; an effect the other way counts as inactive or inconclusive; also: nearly all actives have a fitted effect of over 15% in size)
In short: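 Luminescence from One-Glo (30 min, room temperature) measured after PGC/ERR cells had 18 h at 37 C with pinned compound (23 nL in DMSO). Cells had been seeded at 2,000 per well and pre-incubated 6 h.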

[5] = target: Thyrotropin receptor (Homo sapiens) (UniProt P16473); test: qHTS assay to identify small molecule agonists of the thyroid stimulating hormone receptor (TSHR) signaling pathway (AID 1224843); also: nearly all actives have a fitted effect of over 45% in size; also: potency is read from the fitted curve at half-maximal effect
Sequence of Thyrotropin receptor (Homo sapiens) (P16473 whole entry, looked up): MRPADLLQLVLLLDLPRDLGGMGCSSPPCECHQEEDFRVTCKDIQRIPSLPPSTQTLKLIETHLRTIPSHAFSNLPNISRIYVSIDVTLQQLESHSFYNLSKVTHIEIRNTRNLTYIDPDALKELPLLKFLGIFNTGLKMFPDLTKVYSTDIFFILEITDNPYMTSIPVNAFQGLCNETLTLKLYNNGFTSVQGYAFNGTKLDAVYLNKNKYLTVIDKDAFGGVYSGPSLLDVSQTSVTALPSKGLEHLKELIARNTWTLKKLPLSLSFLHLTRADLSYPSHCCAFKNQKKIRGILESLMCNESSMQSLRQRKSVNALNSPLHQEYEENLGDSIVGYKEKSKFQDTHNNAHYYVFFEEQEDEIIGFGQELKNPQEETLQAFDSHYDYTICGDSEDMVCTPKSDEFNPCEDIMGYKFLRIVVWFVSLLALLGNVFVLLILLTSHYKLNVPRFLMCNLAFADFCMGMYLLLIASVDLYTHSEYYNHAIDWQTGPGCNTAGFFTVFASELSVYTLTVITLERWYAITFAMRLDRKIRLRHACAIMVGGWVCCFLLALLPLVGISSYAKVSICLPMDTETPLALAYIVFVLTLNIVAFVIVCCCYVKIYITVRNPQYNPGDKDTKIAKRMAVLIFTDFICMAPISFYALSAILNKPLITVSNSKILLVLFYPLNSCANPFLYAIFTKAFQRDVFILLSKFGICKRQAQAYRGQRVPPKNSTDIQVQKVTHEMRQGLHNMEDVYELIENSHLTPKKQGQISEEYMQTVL
In short: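 Agonist activity read as cAMP rise via d2/cryptate HTRF competition, 1 h room-temperature detection, in HEK293 cells expressing TSHR. Fifteen-point titrations, each run in triplicate, with a 30 min room-temperature incubation beforehand.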

[6] = qHTS assay to identify small molecule agonists of the hypoxia (HIF-1) signaling pathway - cell viability counter screen (AID 1224844); also: nearly all actives have a fitted effect of over 50% in size; also: potency is read from the fitted curve at half-maximal effect
In short: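 HRE-bla ME-180; 0.5% dFBS; cpd 17 h, 37C, 5% CO2; CellTiter-Glo lum., 30 min RT, post-FRET read, same wells.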

[7] = qHTS assay to identify small molecule agonists of H2AX (AID 1224845; active = well fitted activation curve with a large enough effect in the signal ratio in the repeat runs, not every such curve was filed as active; the % refers to the signal ratio; also: potency is read from the fitted curve at half-maximal effect)
In short: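 Phospho-H2AX Ser139 measured by HTRF (ex 320 nm; em 665 and 620 nm) after 24 hr antibody incubation. Compounds, 15 concentrations, 0.76% DMSO, were applied to CHO-K1 cells for 3hr at 37C before lysis.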

[8] = qHTS assay to identify small molecule agonists of H2AX - cell viability counter screen (AID 1224847); also: top concentration of the series differs between compounds; nearly all actives have a fitted effect of over 30% in size
In short: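 Wild-type CHO-K1 cells (10% FBS medium) were plated overnight at 37C, exposed to compounds at 15 concentrations for 3 hr at 37C (0.76% DMSO final), and viability was read as CellTiter-Glo luminescence after 30 min at room temperature.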

[9] = qHTS assay to identify small molecule antagonists of the estrogen related receptor (ERR) signaling pathway from Tox21 library (AID 1224848; active = well fitted curve in the direction sought with a large enough effect in the repeat runs; an effect the other way counts as inactive or inconclusive; also: nearly all actives have a fitted effect of over 50% in size; also: potency is read from the fitted curve at half-maximal effect)
In short: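 Luciferase luminescence (ONE-Glo, 30 min room temperature) was the read-out. Cells of the NTP-supplied ERR line, 2,000 per well, were given 6 h at 37 C before compound addition in DMSO and 18 h exposure at 37 C.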

[10] = qHTS assay to identify small molecule agonists of the hypoxia (HIF-1) signaling pathway (AID 1224846; active = well fitted activation curve with a large enough effect in the signal ratio in the repeat runs, not every such curve was filed as active; the % refers to the signal ratio)
In short: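 Reporter induction in HRE-bla ME-180 cells is taken as agonism: cells sit 5 hrs after plating, receive compounds or DMSO only, incubate 17 hrs at 37C under 5% CO2, and are loaded with CCF4-AM for beta-lactamase FRET measurement.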

Measured: Potency

COC(=O)c1ccccc1C(=O)OC
38.8 µM (active) and inactive: [3]
not listed: [10]
inactive: all other assays above

CCCN(CCC)c1c([N+](=O)[O-])cc(C(F)(F)F)cc1[N+](=O)[O-]
active: [5] 10.8 µM and 12.2 µM
not listed: [3] | [4] | [9]
inactive: all other assays above

O=Cc1cccc(Oc2ccccc2)c1
not listed: [3] | [4] | [9]
inactive: all other assays above

Clc1cccc(Cl)c1Cl
inactive: all assays above

ClCCBr
inactive: all assays above

CCC[CH2][Sn]([Cl])([Cl])[Cl]
active: [3] 31.1 µM
inactive: all other assays above

CNC(=O)Oc1ccccc1OC(C)C
inactive: all assays above

O=[N+]([O-])c1ccc(Oc2ccc(Cl)cc2Cl)cc1
54.8 µM (active) and inactive: [1]
not listed: [7] | [8]
inactive: all other assays above

CN1C(=O)CN=C(c2ccccc2)c2cc(Cl)ccc21
not listed: [4]
inactive: all other assays above

COC(=O)c1ccccc1N
not listed: [10]
inactive: all other assays above

CN(N=O)c1ccccc1
not listed: [7]
inactive: all other assays above

CCc1cccc(C)c1N(C(=O)CCl)C(C)COC (stereo not given)
active: [1] 25.7 µM and 15.4 µM | [3] 45.8 µM and 24.3 µM | [9] 51.3 µM and 54.5 µM
not listed: [7]
inactive: all other assays above

CCOC(=O)c1ccccc1C(=O)OCC
not listed: [5]
inactive: all other assays above

Cn1cc(-c2ccccc2)c(=O)c(-c2cccc(C(F)(F)F)c2)c1
inactive: all assays above

[N-]=[N+]=[N-]
inactive: [1] | [2] | [5] | [6] | [8]

C[C@]12CC[C@H]3[C@@H](CC[C@@]45O[C@@H]4C(O)=C(C#N)C[C@]35C)[C@@H]1CC[C@@H]2O
inactive: [1] | [2] | [5] | [6] | [10] | [8]

O=NN1CCCC1
11.5 µM (active) and inactive: [6]
inactive: [1] | [2] | [5] | [8]
16.7 µM (active) and inactive: [7]

Cc1ccc(N)cc1Cl
inactive: [1] | [2] | [5] | [6] | [10] | [8]

Clc1ccc(Cl)cc1
inactive: [1] | [2] | [5] | [6] | [8]

CC(C)C#N
inactive: [1] | [2] | [5] | [6] | [7] | [8]

NCCc1ccc(O)cc1
inactive: [1] | [2] | [5] | [6] | [8]

CCCCCCCCCCCC#N
not listed: [3] | [4] | [9]
inactive: all other assays above

Cc1ccc([N+](=O)[O-])cc1C
inactive: [1] | [2] | [5] | [6] | [10] | [8]

C#CC(C)(C)NC(=O)c1cc(Cl)cc(Cl)c1
inactive: [1] | [2] | [5] | [6] | [7] | [8]

CCCN(CCC)N=O
inactive: [1] | [2] | [5] | [6] | [7] | [8]
